This note sets out measurements from PubChem BioAssay (NCI).

Molecules are shown by their SMILES. About 83,000 compounds went through this panel and 20% of them were active in at least one assay; those are over-represented in the sample as a whole.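 Step 1: grow cells in 96-well plates. Step 2: add test compound at a single concentration. Step 3: incubate 48 h. Step 4: record percent growth.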 Unmarked numbers belong to inactive results. How the source made its calls: active means growth percent below 10; inactive means the rest.

For the assay, the system named is SNB-75 CNS. The assay is described as follows: NCI-60 one-dose screen, 48 h (100 = growth as untreated, 0 = no growth, -100 = all killed). Particulars: 10 µM unless noted.
Take `Clc1ccc([I+]c2ccc(Cl)cc2Cl)c(Cl)c1`: the growth is 34%.

As to `Cc1ccc(C2=NN(c3ccc(S(N)(=O)=O)cc3)C(c3cn(-c4ccccc4)nc3-c3ccccc3)C2)cc1` (stereo not drawn), the growth is 81.6%.

Turning to `N#CC1=C(N)OC2=C(C(=O)CCC2)C1c1ccco1` (stereo not drawn), the growth was 95.7%.

With `COC1=CC(c2ccc[nH]2)=N/C1=C\c1[nH]c(C)c(C(=O)CCCCC(=O)Oc2ccc3c(c2)CCC2C3CC[C@]3(C)[C@@H](O)CC[C@@H]23)c1C` (stereo partly drawn), the growth is 62.7%.

As to `COc1ccc(NC(=O)CSc2nc3ccccc3c(=O)n2Cc2cc(OC)c(OC)c(OC)c2)cc1`, the growth was 66.3%.

Consider `Nc1c(C(=O)Nc2c(Cl)cccc2Cl)sc2nc3c(cc12)CCCCC3`, for which the growth is 26.7%.

Regarding `O=C(CN1CCN(c2cc3c(cc2F)c(=O)c(C(=O)O)cn3C2CC2)CC1)Nc1ccc(C(=O)/C=C/c2ccccc2)cc1`, the growth is 61.8%.

As to `COc1cc(/C=C/C(=O)c2ccc(NC(=O)CN3CCN(c4cc5c(cc4F)c(=O)c(C(=O)O)cn5C4CC4)CC3)cc2)cc(OC)c1OC`, the growth is 76.6%.

For the molecule `NC(=O)c1c(NC(=O)c2ccc(OCC3CCCO3)cc2)sc2c1CCCC2` (stereo not drawn), the growth is 135%.

Turning to `COc1ccc(/C=C/C(=O)OCC(=O)NNC(=O)c2ccccc2)cc1OC`, the growth is 78.2%.

On to `Cc1sc(N=Nc2ccc(N(C)C)cc2)[n+]([O-])c1C`, for which the growth is 82.5%.

As for `O=C(/C=C/c1ccccc1)n1c(-c2ccc(Cl)cc2)nc2ccccc21`, the growth is 18.1%.

With `COC(=O)[C@H]1[C@H](OC)[C@@H](OC(=O)/C=C/c2ccncc2)CC2CN3CCc4c([nH]c5cc(OC)ccc45)[C@@H]3C[C@@H]21` (stereo partly drawn), the growth was 48.6%.
